Results: PubChem BioAssay AID624331 (National Center for Advancing Translational Sciences (NCATS), 2012)
Inconclusive results are not listed. Where a call stands in place of a potency, no number is given. The source made the active and inactive calls. The call rests on the fitted dose curve; in most records, active means well fitted activation curve with a large enough effect; inconclusive means small, poorly fitted or top-dose-only effect; inactive means no such curve, though single readings can be large or run the other way.

Experiment: qHTS assay for re-activators of p53 using a Luc reporter: Hit Validation with no p53 Expressed
Details: p53-null cells, luciferase reporter counter-screen; series mostly up to 46.1 µM
Method in brief: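 Counter-screen of primary hits in a cell line not transfected with p53, in Opti-MEM with 10% FBS; compounds at several concentrations (10 mM stock, 1:5; top 46.1 µM in well), 24 h at 37 deg C, 5% CO2. Luminescence read after 10 min with Amplite reagent.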
With Cc1cc(-c2nnc(SCc3ccccn3)o2)no1 the Potency was “inactive”. With O=C(NC(=S)NC1CCCCC1)c1ccccc1[N+](=O)[O-] the Potency was “inactive”. In the case of COc1ccc(NC(=O)COC(=O)C23CC4CC(CC(O)(C4)C2)C3)cc1Cl, the Potency is reported as “inactive”. In the case of COCCn1c(SCC(=O)Nc2ccc(N3CCOCC3)cc2)nc2ccccc21, the Potency is reported as “inactive”. In the case of Cc1ccc(NC(=S)NC(=O)c2cccs2)cc1F, the Potency is reported as “inactive”. With NNc1nc(NCc2ccccc2)nc(N2CCOCC2)n1 the Potency was “inactive”. In the case of COc1ccc(-c2nnc(-c3ccc(Br)o3)o2)cc1OC, the Potency is reported as “inactive”. With O=[N+]([O-])c1ccc(/C=N/NC(=S)Nc2ccccc2F)o1 the Potency was “inactive”. For Cc1cc(/C=C2/C(=O)NN(c3ccccc3)C2=O)c(C)n1-c1cccc(O)c1, the Potency was “inactive”. For O=C(Nc1nnc(-c2ccccc2F)s1)C1CCN(S(=O)(=O)c2ccc(Cl)cc2)CC1, the Potency was “inactive”. In the case of COc1ccc(NC(=S)NC(=NS(=O)(=O)c2ccc(Cl)cc2)c2ccccc2)cc1, the Potency is reported as “inactive”. With O=C(c1cnn(-c2ccccc2)c1)c1ccccc1O the Potency was “inactive”. With O=C(/C=C/c1ccco1)Nc1ccccn1 the Potency was “inactive”. For COc1ccc([N+](=O)[O-])cc1NC(=O)CSCc1ccc(Br)cc1, the Potency was “inactive”. In the case of Cc1nnc2n(c1=O)N=C(c1ccc(Cl)cc1)CS2, the Potency is reported as “inactive”. With COc1ccc(CCC(=O)Nc2ccc(-c3noc(-c4ccc(OC)c(OC)c4)n3)cc2)cc1 the Potency was “inactive”. With CCOc1ccc2cc(C#N)c(SCC(=O)OC)nc2c1 the Potency was “inactive”. In the case of Cc1ccc(C(C)C)c(OCc2ccc(C(=O)N/N=C/c3ccc(O)cc3O)cc2)c1, the Potency is reported as “inactive”. For COc1ccccc1NC(CC(=O)c1ccccc1)C(=O)OCC(=O)c1ccc(C)c(C)c1 (centres undefined), the Potency was “inactive”.
